Results filed as inconclusive are left out. Calls of active or inactive are those of the source. Unless noted, calls come from the whole dose curve; as a rule, active = well fitted curve in the direction sought with a large enough effect in the repeat runs; inconclusive = weak or mixed curves; inactive = no such curve, though single readings can be large; an effect the other way counts as inactive or inconclusive.
Experiments:
[1] = qHTS assay for small molecule agonists of the p53 signaling pathway (AID 651631; calls by dose curve; note: nearly all actives have a fitted effect of over 15% in size)
Outline: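 Fluorescence intensity from cleaved LiveBLAzer B/G substrate (2 h, room temperature) served as the signal. Beforehand, HCT-116 reporter cells bearing p53 response elements were treated 16 h at 37 °C with DMSO-dissolved compounds.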

[2] = qHTS assay for small molecule agonists of the p53 signaling pathway - cell viability (AID 651633; calls by dose curve;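 note: p53RE-bla HCT reporter cells with a stable beta-lactamase p53 reporter; series mostly up to about 83 µM; nearly all actives have a fitted effect of over 30% in size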)
Outline: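 Viability counter-read: CellTiter-Glo luminescence (30 min, room temperature) in the same p53RE-bla plates. These plates had been exposed to compounds for 16 h at 37 C.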

[3] = qHTS assay for small molecules that induce genotoxicity in human embryonic kidney cells expressing luciferase-tagged ATAD5 - cell viability (AID 651634; calls by dose curve; note: nearly all actives have a fitted effect of over 25% in size)
Outline: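 Fluorescence from CellTiter-Fluor, reporting protease activity within live cells, served as the viability read-out. HEK293T cells carrying luciferase-tagged ATAD5 had been treated with compound for 15.5 hr at 37C.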

[4] = qHTS assay for small molecule disruptors of the mitochondrial membrane potential - cell viability (AID 720634; calls by dose curve;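 note: human HepG2 liver cancer cells; series mostly up to about 83 µM; nearly all actives have a fitted effect of over 20% in size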)
Outline: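 Cells: HepG2, 2,000/well, attached overnight. Compound 1 hr, 37 C/5% CO2. +m-MPI dye, +CellTiter-Glo 30 min RT. Readout: luminescence (ATP).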

[5] = qHTS assay to test for compound auto fluorescence at 590 nm (red) in HepG2 cells (AID 720674)
Outline: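 Red autofluorescence (Ex/Em 540/590 nm, Rose Bengal sodium equivalents) was measured in HepG2 cells, 2,000 per well in MEM plus 10% FBS, plated overnight at 37 C. Readings were taken 1 hr after adding 23 nL compound or DMSO, at 37 C and 5% CO2.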

[6] = qHTS assay to test for compound auto fluorescence at 460 nm (blue) in HEK293 cells (AID 720678)
Outline: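 Cells were seeded and left to adhere for 4-5 hr at 37C. Compounds were then pin-transferred. After an overnight incubation at 37C under 5% CO2, intrinsic fluorescence at 405/460 nm was measured and referenced to triamterene.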

[7] = qHTS assay to test for compound auto fluorescence at 590 nm (red) in HEK293 cells (AID 720679)
Outline: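 Each well held 2,000 HEK293 cells in medium containing 10% dialyzed FBS. Following 4-5 hr attachment at 37C, 23 nL test compound or DMSO was added; plates sat overnight, and red fluorescence (540/590nm) was recorded.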

[8] = qHTS assay to test for compound auto fluorescence at 535 nm (green) in HEK293 cells (AID 720680)
[9] = qHTS assay to test for compound auto fluorescence at 460 nm (blue) in HEK293 cell free culture (AID 720681)
Outline: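 Blue fluorescence (Ex 405/Em 460 nm, triamterene-equivalent) was read immediately after pin transfer of compound or DMSO into medium (DMEM, 10% FBS) without cells.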

[10] = qHTS assay to test for compound auto fluorescence at 535 nm (green) in HEK293 cell free culture (AID 720682)
Outline: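 Intrinsic compound fluorescence is measured in culture medium containing 10% FBS, with excitation at 485 nm and detection at 535 nm, referenced to fluorescein.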

[11] = qHTS assay to test for compound auto fluorescence at 590 nm (red) in HEK293 cell free culture (AID 720683)
Outline: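 Red-channel autofluorescence of compounds in culture medium (DMEM, 10% FBS), no cells, measured at 540/590 nm. Rose Bengal sodium is the reference fluorophore for equivalence.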

[12] = qHTS assay to test for compound auto fluorescence at 590 nm (red) in HepG2 cell free culture (AID 720684)
Outline: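 Steps: dispense MEM/10% FBS medium, no cells; pin compound or DMSO vehicle; read red channel, Ex/Em 540/590 nm. Output given as Rose Bengal sodium equivalents.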

[13] = qHTS assay to test for compound auto fluorescence at 460 nm (blue) in HepG2 cell free culture (AID 720685)
Outline: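 Compound (23 nL) or DMSO pinned into cell-free MEM with 10% FBS; blue fluorescence read at 405/460 nm excitation/emission, expressed as auto-fluorescence equivalency to triamterene.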

[14] = qHTS assay to test for compound auto fluorescence at 535 nm (green) in HepG2 cell free culture (AID 720686)
[15] = qHTS assay to test for compound auto fluorescence at 460 nm (blue) in HepG2 cells (AID 720687)
Outline: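 Blue-channel autofluorescence (Ex/Em 405/460 nm, triamterene-equivalent) was measured after 1 hr compound exposure at 37 C, 5% CO2. Cells were HepG2, plated overnight at 37 C in MEM plus 10% FBS.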

[16] = target: Glucocorticoid receptor (Homo sapiens) (UniProt P04150); assay: qHTS assay to identify small molecule agonists of the glucocorticoid receptor (GR) signaling pathway (AID 720691; active = well fitted activation curve with a large enough effect in the signal ratio in the repeat runs, not every such curve was filed as active; the % refers to the signal ratio)
Outline: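 Fluorescence intensity from LiveBLAzer B/G FRET substrate (2 h, room temperature) reports beta-lactamase expression driven by the glucocorticoid response element in GR-bla HeLa cells after 18 h compound exposure at 37 C.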

[17] = target: Glucocorticoid receptor (Homo sapiens) (UniProt P04150); assay: qHTS assay to identify small molecule antagonists of the glucocorticoid receptor (GR) signaling pathway (AID 720692; active = well fitted inhibition curve with a large enough effect in the signal ratio in the repeat runs, not every such curve was filed as active; the % refers to the signal ratio)
Outline: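 HeLa GR-bla cells; cmpd + dex 5 nM final, 18 h 37 C; LiveBLAzer B/G FRET substrate 2 h RT; fluorescence intensity read. Antagonist mode, qHTS.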

[18] = qHTS assay to test for compound auto fluorescence at 535 nm (green) in HepG2 cells (AID 720675)
[19] = qHTS assay for small molecules that induce genotoxicity in human embryonic kidney cells expressing luciferase-tagged ATAD5 (AID 651632); note: nearly all actives have a fitted effect of over 15% in size
Outline: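 ATAD5-luc HEK293T, 2,000 cells/well; cpd or DMSO pin-transferred; 16 hr, 37C/5% CO2; Amplite 30 min RT; luminescence.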
% is set by controls: 0 for no effect and ±100 for the full control effect.

Glucocorticoid receptor (Homo sapiens), sequence (P04150 whole entry, looked up): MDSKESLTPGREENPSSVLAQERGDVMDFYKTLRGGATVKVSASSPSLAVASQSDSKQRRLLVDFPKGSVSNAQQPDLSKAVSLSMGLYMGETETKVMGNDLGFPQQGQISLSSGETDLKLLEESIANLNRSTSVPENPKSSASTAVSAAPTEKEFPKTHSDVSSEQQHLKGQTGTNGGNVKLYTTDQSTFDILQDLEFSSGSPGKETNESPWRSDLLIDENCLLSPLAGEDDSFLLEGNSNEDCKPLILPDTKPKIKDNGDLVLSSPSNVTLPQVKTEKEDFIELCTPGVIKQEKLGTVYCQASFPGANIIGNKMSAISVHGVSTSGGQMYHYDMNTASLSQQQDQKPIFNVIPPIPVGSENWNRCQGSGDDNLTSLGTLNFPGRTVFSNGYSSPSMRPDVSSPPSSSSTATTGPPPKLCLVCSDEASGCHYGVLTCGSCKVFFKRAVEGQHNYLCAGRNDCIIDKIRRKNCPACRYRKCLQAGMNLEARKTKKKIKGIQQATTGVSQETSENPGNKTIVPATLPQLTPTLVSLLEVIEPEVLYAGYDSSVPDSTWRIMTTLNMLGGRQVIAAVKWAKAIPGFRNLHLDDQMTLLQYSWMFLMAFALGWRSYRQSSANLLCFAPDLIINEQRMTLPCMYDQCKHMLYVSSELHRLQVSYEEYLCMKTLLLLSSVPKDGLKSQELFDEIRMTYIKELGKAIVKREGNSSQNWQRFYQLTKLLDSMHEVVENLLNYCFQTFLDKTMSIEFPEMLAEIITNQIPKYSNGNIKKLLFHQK

Cc1ccc(C(C)c2ccc(C)c(C)c2)cc1C
inactive: Potency [1] | Potency [2] | Potency [3] | Potency [4] | outcome [5] | Potency [6] | outcome [7] | outcome [8] | Potency [9] | outcome [10] | outcome [11] | outcome [12] | Potency [13] | outcome [14] | Potency [15] | Potency [16] | Potency [17]

CN(C)C/C=C(/c1ccc(Br)cc1)c1cccnc1
inactive: Potency [1] | Potency [2] | Potency [3] | Potency [4] | outcome [5] | outcome [18] | outcome [7] | outcome [8] | outcome [10] | outcome [11] | outcome [12] | Potency [13] | outcome [14] | Potency [15] | Potency [16] | Potency [17]

O=CNc1ccccc1
inactive: Potency [19] | Potency [2] | Potency [3] | Potency [4] | outcome [5] | Potency [6] | outcome [7] | outcome [8] | Potency [9] | outcome [10] | outcome [11] | outcome [12] | Potency [13] | outcome [14] | Potency [15] | Potency [16]

CCCCCCCCCCCCCCCCCBr
inactive: Potency [19] | Potency [2] | Potency [3] | Potency [4] | fluorescence, relative to Rose Bengal [5] -0.244% [at 18.6 µM] | fluorescence, % of fluorescein control [18] -0.0441% [at 18.6 µM] | fluorescence, % of triamterene [6] 0.159% [at 18.6 µM] | fluorescence, % of fluorescent control [7] 0.301% [at 18.6 µM] | fluorescence, % of fluorescein [8] 0.0114% [at 18.6 µM] | fluorescence, % of fluorescent control [9] -0.0559% [at 18.6 µM] | activity change [10] -0.0304% [at 18.6 µM] | fluorescence, % of fluorescent control [11] -0.288% [at 18.6 µM] | fluorescence, % of Rose Bengal [12] 0.0382% [at 18.6 µM] | fluorescence, % of fluorescent control [13] 0.0584% [at 18.6 µM] | fluorescence, % of fluorescent control [15] 0.0228% [at 18.6 µM] | Potency [16] | Potency [17]

CC(C(=O)O)c1ccc(C(=O)c2ccccc2)s1 (stereo not drawn)
inactive: Potency [19] | Potency [2] | Potency [3] | fluorescence, relative to Rose Bengal [5] -0.233% [at 18.6 µM] | fluorescence, % of fluorescein control [18] -0.0168% [at 18.6 µM] | fluorescence, % of triamterene [6] 0.0309% [at 18.6 µM] | fluorescence, % of fluorescent control [7] -0.0493% [at 18.6 µM] | fluorescence, % of fluorescein [8] 0.0614% [at 18.6 µM] | fluorescence, % of fluorescent control [9] -0.0527% [at 18.6 µM] | activity change [10] -0.0099% [at 18.6 µM] | fluorescence, % of fluorescent control [11] -0.0875% [at 18.6 µM] | fluorescence, % of Rose Bengal [12] 0.261% [at 18.6 µM] | fluorescence, % of fluorescent control [13] -0.006% [at 18.6 µM] | fluorescence, % of fluorescein control [14] 0.146% [at 18.6 µM] | fluorescence, % of fluorescent control [15] 0.0098% [at 18.6 µM]

COC(Cc1ccccc1)OC
inactive: Potency [19] | Potency [2] | Potency [3] | Potency [4] | outcome [5] | outcome [18] | Potency [6] | outcome [7] | outcome [8] | outcome [10] | outcome [11] | outcome [12] | Potency [13] | outcome [14] | Potency [15] | Potency [16] | Potency [17]

Source: PubChem BioAssay (Tox21)
